Assay outcomes as filed in PubChem.
TDP1 cell CPT: growth inhibition of DT40 Tdp1-/-;hTDP1 cells with camptothecin (screen for TDP1 inhibitors); Potency, µM (series often up to 46.2 µM), for inactives: top-dose activity change, negative = growth inhibition, most hits filed as inhibitors; hit rate 12% among 420,000; AID 686979; chicken DT40 Tdp1-/-;hTDP1 cells + 20 nM CPT, ATP luminescence, 48 h; further: on the % scale 0 is the no-effect control and ±100 the full control effect; nearly all actives have a fitted effect of over 55% in size
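Chicken DT40 Tdp1-/- cells stably complemented with human TDP1 were seeded at 400 cells/well in medium containing 20 nM camptothecin, exposed to pin-transferred compounds, and grown at 37 °C for at least 48 hr. Viability was read as ATP luminescence.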
TDP1 cell noCPT: qHTS for Inhibitors of human tyrosyl-DNA phosphodiesterase 1 (TDP1): qHTS in cells in absence of CPT; DT40 Tdp1-/- hTDP1 cells, no CPT, ATP luminescence, 48 h; Potency, µM (series often up to 46.2 µM), for inactives: at the highest dose activity change, negative = growth inhibition, actives largely listed as inhibitors; hit rate 15% among 420,000; AID 686978, 2013; further: on the % scale 0 is the no-effect control and ±100 the full control effect; nearly all actives have a fitted effect of over 55% in size
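Compound effects on proliferation are scored in DT40 Tdp1-/-;hTDP1 cells in the absence of CPT. ATP levels (CellTiter-Glo luminescence) are recorded after a ≥48 hr, 37 °C incubation.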
ClpP mod: qHTS Assay for Activators of ClpP. ATP-dependent Clp protease proteolytic subunit (Bacillus subtilis (strain 168)), P80244. purified B. subtilis ClpP, FRET peptide cleavage, 20 min. hit rate 1.9% among 340,000. Potency, µM (top dose mostly 57.5 µM), without a hit: top-dose activity change, negative = active; active means well fitted falling curve with a large enough effect; inconclusive means small, poorly fitted or top-dose-only effect; inactive means no such curve, though single readings can be large or run the other way; further: the source files actives as falling curves though it sought activators and does not explain the sign; nearly all actives have a fitted effect of over 65% in size
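ClpP 10 microg/mL final, pH 8 Tris/KCl buffer with BSA, glycerol, Tween-20; compound pinned in; FRET-FV substrate; RT 20 min; Ex320/Em430; ΔFRET vs ADEP 5.8 microM, DMSO, no enzyme.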
TDP1 inh: blocks human tyrosyl-DNA phosphodiesterase 1. Potency, µM (doses to about 130 µM), without a hit: at the top dose activity change, negative = inhibition, most hits filed as inhibitors. Q9NUW8. AID 485290. hit rate 0.28% among 350,000. recombinant TDP1, AlphaScreen DNA substrate cleavage; further: on the % scale 0 is the no-effect control and ±100 the full control effect; nearly all actives have a fitted effect of over 40% in size
Target sequence (Q9NUW8 whole entry, looked up): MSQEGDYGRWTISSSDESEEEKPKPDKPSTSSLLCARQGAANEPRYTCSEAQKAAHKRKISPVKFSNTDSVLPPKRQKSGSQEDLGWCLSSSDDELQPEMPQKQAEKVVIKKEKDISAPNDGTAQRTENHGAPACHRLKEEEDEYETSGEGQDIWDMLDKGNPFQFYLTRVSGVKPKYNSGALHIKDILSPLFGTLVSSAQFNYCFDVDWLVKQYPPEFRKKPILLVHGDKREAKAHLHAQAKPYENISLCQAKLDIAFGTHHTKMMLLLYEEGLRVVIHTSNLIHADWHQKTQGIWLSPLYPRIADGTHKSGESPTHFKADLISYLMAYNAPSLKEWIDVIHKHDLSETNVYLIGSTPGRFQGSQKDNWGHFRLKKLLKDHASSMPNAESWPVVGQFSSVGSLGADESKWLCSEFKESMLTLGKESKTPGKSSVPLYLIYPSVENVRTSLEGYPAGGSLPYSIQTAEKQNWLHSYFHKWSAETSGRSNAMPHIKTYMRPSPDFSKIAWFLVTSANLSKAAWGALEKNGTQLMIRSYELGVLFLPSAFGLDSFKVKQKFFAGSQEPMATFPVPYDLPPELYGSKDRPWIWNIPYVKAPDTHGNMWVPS
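Here, a 5' biotin and 3' phosphotyrosine-FITC DNA oligonucleotide reports Tdp1 activity: intact substrate bridges AlphaScreen beads, while cleavage leaves a 3' phosphate and drops signal. All incubations at room temperature.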
The depositor's hits bear a star; ? = inconclusive; . = no result shown; ! = repeats disagree; [ ] = another dose, or the depositor's remark. Most compounds without a hit are left out; they make up all but 17% or so of the library. Unless noted, the call rests on the fitted dose curve; in most records, active means well fitted curve in the direction sought with a large enough effect; inconclusive means small, poorly fitted or top-dose-only effect, or another doubt; inactive means no such curve, though single readings can be large; an effect the other way counts as inactive or inconclusive. Potency means the concentration at half of the fitted maximal effect.

SMILES	TDP1 cell CPT	TDP1 cell noCPT	ClpP mod	TDP1 inh
CCOc1ccc(S(=O)(=O)NCc2ccc3c(c2)CCN3C(=O)c2ccc(C)cc2)cc1	13µM*	9.2µM*	-6%	5%
CCOC(=O)c1c(C)[nH]c(C(=O)OCC(=O)NCc2ccc(F)cc2)c1C	-19%	?	0%	-1%
Cc1ccc(S(=O)(=O)N/N=C\c2cn(CC(N)=O)c3ccccc23)cc1	10%	-3%	0%	5%[56.1 µM]
CCc1ccc2oc(-c3cc(NC(=O)C(C)C)cc(C)c3O)nc2c1	.	.	-3%	1%
Cc1ccccc1C(=O)N/N=C/c1cccc2ccccc12	-1%	-18%	-3%	.
O=C(CCNc1cccc(F)c1)c1cccc([N+](=O)[O-])c1	5.8µM*	4.1µM*	0%	6%
CCOC(=O)N1CCC(NC(=O)c2ccc3c(c2)N(Cc2cc(C)ccc2C)C(=O)c2ccccc2S3(=O)=O)CC1	?	12µM*	0%	8%
CC(=O)NC(=S)Nc1ccc(NC(=O)c2cccs2)cc1	-13%	?	-3%	5%
O=C1C[C@H]2[C@H](CO)[C@@H](OC(=O)c3ccc(-c4ccccc4)cc3)C[C@H]2O1	?	16µM*	.	4%
CN(C(=O)c1cc(COc2ccc(F)c(F)c2)on1)C1CCOC1 (stereo not given)	?	-19%	-2%	3%
CCc1cc(C(=O)Nc2cc(S(=O)(=O)N3CCCCC3)ccc2N2CCN(C)CC2)sc1C	4.6µM*	4.1µM*	-27%	.
CCc1nnc(NC(=O)c2cc(S(=O)(=O)N3CCN(c4ccccc4)CC3)ccc2Cl)s1	-27%	-7%	4%	5%
C[C@H]1CN([C@@H](C)CO)C(=O)CCCn2nncc2CO[C@@H]1CN(C)Cc1ccc(C(=O)O)cc1	0%	-5%	-1%	.
COc1ccccc1N1CCN(C(=O)c2ccoc2C)CC1	-14%	-1%	-1%	-2%
O=C(CSc1nc2ccc(NC(=O)CSc3nnnn3-c3ccccc3)cc2s1)Nc1ccccc1	16µM*	?	-2%	0%
Cc1ccc(C(=O)c2cn[nH]c2-c2ccccc2O)cc1	?	?	0%	3%
O=C(/C=C/c1ccccc1)Nc1ccc(C(=O)N2CCCCC2)cc1	?	?	.	4%
COc1ccccc1CNC(=O)CSc1nc(=O)[nH]c2c1CCCC2	-14%	-19%	0%	0%
CCOC(=O)c1ccc(-c2c(-c3ccccc3OC)sc3ccc(OC)cc23)cc1F	?	?	?	0%
CCOC(=O)c1c(C)oc2nc(C)nc(N(C)Cc3ccccc3)c12	18µM*	23µM*	-3%	-2%
O=C1N/C(=N/N=C/c2ccco2)SC1Cc1ccccc1 (stereo not given)	-18%	?	2%	-3%
COc1ccccc1COc1cccn2c(N(C)C(=O)CCC3CCCC3)c(C)nc12	18µM*	15µM*	-3%	.
O=c1[nH]c(C2CC2)nc2sc3c(c12)CCCC3	11%	14%	.	5%
Cc1ccc(S(=O)(=O)N2CC3(O)CN(C(=O)OC(C)C)N(C(=O)OC(C)C)CC3(OC(=O)NCc3ccco3)C2)cc1 (stereo not given)	?	21µM*	0%	.
Nc1c(-c2nc(-c3cccs3)no2)nnn1-c1ccccc1Cl	?	?	1%	5%
SMILES	TDP1 cell CPT	TDP1 cell noCPT	ClpP mod	TDP1 inh
CCCCOC(OCCCC)[C@H](O)CSc1ccc2ccccc2c1	.	.	.	-2%[21 µM]
O=S(=O)(c1ccccc1)c1nc(-c2ccccc2)oc1N1CCCCC1	?	16µM*	-3%	5%
CCOc1ccc(-c2c(=O)n(OCc3ccccc3Br)c3ccccc3[n+]2[O-])c(OCC)c1	?	23µM*	-1%	0%
Cc1ccc2nc(-c3ccc(NS(C)(=O)=O)cc3)cc(-c3ccccc3)c2c1	-18%	-16%	?	7%
CCOC(=O)c1c(C)[nH]c(C(=O)CN(C)CC(=O)Nc2ccccc2Cl)c1C	?	21µM*	-1%	0%[56.1 µM]
O=C(O)[C@H]1/C(=C/CO)O[C@@H]2CC(=O)N21	-1%	-14%	.	.
C[C@@H]1CN([C@@H](C)CO)S(=O)(=O)c2ccc(Br)cc2O[C@H]1CN(C)C(=O)c1ccccc1	?	?	-1%	.
Cc1ncc(CO)c(/C=N/NC(=S)Nc2cccc(Cl)c2)c1O	?	16µM*	4%	3%
CCOC(=O)c1c(C)nc2c(c1-c1ccc(OC)cc1)C(=O)CC(C)(C)C2	?	?	0%	0%
N#CC1=C(N)N2C(=C(C#N)C13CCN(Cc1ccccc1)CC3)Nc1ccccc12	-30%	-28%	32µM*	4%
Cc1ccc(N(C(=O)c2sc(C)nc2C)C(C(=O)NCc2ccco2)c2ccccc2)cc1 (stereo not given)	?	?	-1%	3%
CCN(c1ccccc1)S(=O)(=O)c1cccc(C(=O)N(C)CC(=O)Nc2ccc(F)c(F)c2F)c1	15µM*	18µM*	0%	.
COc1ccc(NC(=O)CCS(=O)(=O)c2nc(-c3cccs3)cc(C(F)(F)F)n2)cc1	4.6µM*	5.2µM*	-8%	6%
Cc1ccc(C)c(CN2CCCN(Cc3cc(C)ccc3C)S2(=O)=O)c1	?	9.2µM*	-1%	2%
C[C@H](CO)N1C[C@H](C)[C@@H](CN(C)C(=O)Nc2ccccc2)Oc2c(NC(=O)C3CCCCC3)cccc2C1=O	-17%	-10%	0%	0%
O=C(c1ccc(S(=O)(=O)N2CCCC2)cc1)N1CCCCC1	-15%	-12%	1%	13%
CCCn1c(=N)c(C(=O)NC(C)c2ccccc2)cc2c(=O)n3ccccc3nc21 (stereo not given)	?	?	38%	9%
O=C(CCn1c(=O)c2sccc2n(Cc2cc(=O)n3ccccc3n2)c1=O)NCc1ccco1	-1%	-2%	28µM*	9%
COc1cccc(CN(C)C(=O)C(CCSC)NS(=O)(=O)c2ccc3c(c2)OCCO3)c1OC (stereo not given)	16µM*	13µM*	.	-3%
COC(=O)[C@@]12C[C@@H](CC(=O)NCc3cccs3)C(=O)N(Cc3ccccc3)C1=CCC(C)(C)C2	?	?	1%	.
CC(=O)Oc1ccc([C@@H]2COc3c(ccc4c3C=CC(C)(C)O4)C2)c(OC(C)=O)c1	?	?	-1%	.
CCOc1ccc(C(=O)NC(=S)Nc2ccc(N3CCC(C)CC3)cc2)cc1[N+](=O)[O-]	?	12µM*	-1%	4%
COc1cc2cc3c4c(cc(OC)c(OC)c4c2cc1OC)CCN3C	11µM*	12µM*	.	23%
N#CC1=C(N)SC(N)=C(C#N)C1CCc1ccccc1	?	?	32µM*	0%
FC(F)(F)c1cccc(-c2cc3nc(NCCCn4ccnc4)ccn3n2)c1	?	?	5%	.
COc1ccc(N=C2SC(C(N)=O)CC(=O)N2CCc2ccc(OC)c(OC)c2)cc1 (stereo not given)	-28%	-13%	1%	-4%
